Data taken from PubChem BioAssay (NCATS).
Results filed as inconclusive are left out. Where a call stands in place of a potency, no number is given. Unmarked numbers belong to inactive results. Calls of active or inactive are those of the source. Calls come from the whole dose curve; as a rule, active = well fitted cell-killing curve with a large enough effect; inconclusive = small, poorly fitted or top-dose-only effect, or effect the other way; inactive = no such curve, though single readings can be large or run the other way.

Assays:
[1] = Viability qHTS for spleen associated tyrosine kinase inhibitor (SYKi) naive MV4-11 cells (AID 1963823); settings: MV4-11 AML viability, CellTiter-Glo luminescence, 72 h; series mostly up to 45 µM; note: nearly all actives have a fitted effect of over 40% in size
In short: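 qHTS, SYK inhibitor-naive MV4-11; 500 cells/well; 72 hr compound exposure, 37 C; CellTiter-Glo added, 10 min RT; luminescence read.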

[2] = Viability qHTS for spleen associated tyrosine kinase inhibitor (SYKi) drug resistant MV4-11 cells (AID 1963824); settings: SYKi-resistant MV4-11 viability, CellTiter-Glo, 72 h; series mostly up to 45 µM; note: nearly all actives have a fitted effect of over 35% in size
In short: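 SYK inhibitor-resistant MV4-11 AML cells, 500 per well, added to predispensed compounds and incubated 72 hr at 37 C, 5% CO2. Viability measured by CellTiter-Glo luminescence after 10 min at room temperature.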
Potency is the fitted concentration of half-maximal effect.

| Structure (SMILES) | Potency [1] | Potency [2] | viability (% of control) [1] | viability, % of control [2] |
| --- | --- | --- | --- | --- |
| C[C@@]1(O)[C@H](O)[C@@H](CO)O[C@H]1n1cnc2c(=O)[nH]c(N)nc21 | inactive | inactive | – | – |
| CC1=C(C(=O)OC2OC(COC3OC(CO)C(O)C(O)C3O)C(O)C(O)C2O)C(C)(C)CCC1 (stereo not drawn) | inactive | inactive | – | – |
| C=C[C@H]1C(O[C@@H]2O[C@H](CO)[C@@H](O)[C@H](O)[C@H]2O)OC=C2C(=O)N3CCc4c([nH]c5ccccc45)C3CC21 (stereo partly drawn) | inactive | inactive | – | – |
| CC1CCCC(O)CC(=O)c2c(O)cc(O)cc2CC(=O)O1 (stereo not drawn) | 3.21 µM (active) | 2.02 µM (active) | – | – |
| Cc1nc(C#Cc2ccnc(Cl)c2)c(C)n1-c1ccc(F)cc1 | 8.2 µM (active) | 8.2 µM (active) | – | – |
| COC1CC(O[C@H]2CC[C@@]3(C)C(=CC[C@]4(O)C3[C@H](OC(C)=O)[C@@H](OC(=O)c3ccccc3)[C@]3(C)[C@@H](C(C)=O)CC[C@@]34O)C2)OC(C)C1OC1CC(OC)C(OC2CC(OC)C(OC3OC(C)C(OC4OC(CO)C(O)C(O)C4O)C(OC)C3O)C(C)O2)C(C)O1 (stereo partly drawn) | – | – | 74.5% [at 9.25 µM] | 66.2% [at 9.25 µM] |
| CCn1c(-c2nonc2N)nc2c(C#CC(C)(C)O)ncc(OCC3CCCNC3)c21 (stereo not drawn) | 13 µM (active) | 8.2 µM (active) | – | – |
| C/C(=C\CCC(C)C1CC(O)C2(C)C3CCC4C(C)(C)C(OC5OCC(O)C(O)C5O)CCC45CC35CC(O)C12C)C(=O)O (stereo not drawn) | inactive | inactive | – | – |
| O=C(CO)[C@@H](O)[C@H](O[C@@H]1O[C@H](CO)[C@H](O)[C@H](O)[C@H]1O)[C@H](O)CO | inactive | inactive | – | – |
